Experimental findings from PubChem BioAssay (NCI) are described below.

Compounds without any hit were thinned out: in the full panel of roughly 83,000, 20% have a hit.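 For each line, cells grew in 96-well plates with the test compound present at a single concentration for 48 hours.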 Unmarked numbers belong to inactive results. Active and inactive are the calls of the source. Rule for the calls: active = growth percent below 10; inactive = the rest.

Assay in all cases: NCI-60 one-dose screen, 48 h (100 = growth as untreated, 0 = no growth, -100 = all killed)
What all share (conditions): 10 µM unless noted

Assay [1] concerns NCI-H23 lung.
For assay [2], the system named is NCI-H226 lung.
Assay [3] concerns NCI-H322M lung.
Assay [4] has as its system HOP-62 NSCLC.
The test system of assay [5] is NCI-H460 lung.
The test system of assay [6] is NCI-H522 lung.
The test system of assay [7] is A549/ATCC NSCLC.
In assay [8] the test system is 786-0 renal.
For assay [9], the system named is COLO 205 colon.

Turning to `C=CCN(CC#N)CC=C`, the growth was 106% in assay [1]; 95.5% in assay [2]; 106% in assay [3]; 98.5% in assay [4]; 115% in assay [5]; 97.7% in assay [6]. Moreover, the growth in [7] was 101%; in [8], 107%; in assay [9], 113%.
As for `COc1ccc2c(c1)C1=NN(C(=O)CO)[C@H](c3ccc(OC(F)(F)F)cc3)[C@@H]1CC2`, the growth in assay [1] is 92.2%; in [2], 84.5%; in assay [3], 130%; in [4], 97.4%; in [5], 103%; in [6], 82.6%. Moreover, the growth was 89.3% in assay [7], 103% in assay [8] and 110% in assay [9].
On to `N/C(=N\OC(=O)c1ccccc1)C(C(=O)NOC(=O)c1ccccc1)C1CCCCC1` (stereo not given), for which the growth in assay [1] was 49.3%; in assay [2], 100%; in assay [3], 84.7%; in [4] it was -7% (active); in assay [5], 34.5%; in assay [6], -46.9% (active). Also, the growth in [7] was 1.51% (active); in [8], 76%; in assay [9] it was 77.3%.
For `CCOC(=O)C1C(=O)C=C(c2ccccc2)CC1c1sc(N(C)Cc2ccccc2)nc1Cl` (stereo not given), the growth is 89.1% in [1]; 85.8% in assay [2]; 91.2% in assay [3]; 85.6% in assay [4]; 93.3% in assay [5]; 73.5% in assay [6]. The growth was 83.8% in assay [7], 93.2% in assay [8] and 100% in assay [9].
As for `CC1OC(n2c3ccccc3c3c4c(c5c6ccccc6[nH]c5c32)C(=O)N(CCN[C@H]2CCC[C@@H]2N)C4=O)CC(O)C1O` (stereo not given in full), the growth in assay [1] was 33.8%; in [2], 40.5%; in assay [3], 54.2%; in assay [4] it was 30.2%; in assay [5], 2.3% (active); in assay [6] it was 16.9%. Besides, the growth is 25.2% in [7], 50.2% in [8] and 11.5% in assay [9].
Consider `COC(=O)c1ccc2c(c1)nc(-c1cc3ccccc3[nH]c1=O)n2-c1cc(C(C)(C)C)[nH]n1`, for which the growth in [1] is 44.7%; in assay [2] it was 90.4%; in assay [3], 77%; in assay [4] it was 66.5%; in assay [5] it was 45.4%; in assay [6], -2.05% (active). Besides, the growth in [7] is 81.5%; in assay [8] it was 33.3%; in [9], 71.6%.
As for `CCOc1cc(/C=N\NC(=O)C[N+](C)(C)C)ccc1O`, the growth is 104% in [1]; 97.5% in [2]; 123% in assay [3]; 115% in assay [4]; 114% in assay [5]; 104% in [6]. Also, the growth was 105% in assay [7], 113% in [8] and 119% in assay [9].
Turning to `Cc1ccc(C(CN(C)C)C(=O)c2ccccc2)cc1` (stereo not given), the growth is 71.5% in [1]; 80.9% in [2]; 101% in assay [3]; 101% in assay [4]; 71.7% in assay [5]; -66.4% (active) in assay [6]. In addition, the growth in assay [7] is 81.7%; in [8], -20.7% (active); in [9], 43.5%.
As for `CO[C@H](C(=O)[C@@H](O)[C@@H](C)O)[C@@H]1Cc2cc3cc(O[C@H]4C[C@@H](O[C@H]5C[C@@H](O)[C@H](O)C(C)O5)[C@H](O)C(C)O4)c(C)c(O)c3c(O)c2C(=O)[C@H]1O[C@H]1C[C@@H](O[C@H]2C[C@@H](O[C@H]3C[C@](C)(O)C(=O)C(C)O3)[C@@H](O)C(C)O2)[C@H](O)C(C)O1` (stereo not given in full), the growth in assay [1] was -7.26% (active); in assay [2], 1.78% (active); in [3], 7.31% (active); in [4], -2.07% (active); in assay [5], 4.88% (active); in assay [6], -31.9% (active). In addition, the figures for the growth in [7], in assay [8] and in assay [9] were 4.12% (active), 4.11% (active) and -52.4% (active), respectively.
On to `CN(C)CCCn1c(=O)c2cc([N+](=O)[O-])ccc2c2cnc3[nH]ccc3c21`, for which the growth was 58.8% in [1]; 44.3% in assay [2]; 46.3% in assay [3]; 45.1% in assay [4]; 17.3% in assay [5]; 17.9% in assay [6]. The growth is 41.5% in assay [7], 7.2% (active) in [8] and 28% in assay [9].
Turning to `CC1=C(/C=C/C(C)=C/C=C(C(=O)O)\C(C)=C\C(=O)O)C(C)(C)CCC1`, the growth was 101% in [1]; 112% in assay [2]; 103% in assay [3]; 108% in assay [4]; 104% in assay [5]; 77.9% in assay [6]. Also, the growth in [7] was 93.7%; in [8], 99.5%; in assay [9], 112%.
Regarding `COc1cc(-c2nn(C(=O)NCCN3CCN(C)CC3)cc2-c2ccncc2)ccc1Cl`, the growth in assay [1] was 90.5%; in assay [2], 27.1%; in assay [3] it was 106%; in [4] it was 41.6%; in assay [5], 93.5%; in [6] it was 75.3%. Moreover, the figures for the growth in assay [7], in [8] and in assay [9] were 57%, 59.3% and 50.9%, respectively.
Turning to `O=C(NO)c1ccc(CNc2cccc3nc(C4CC4)n(-c4ccccc4)c(=O)c23)cc1`, the growth in assay [1] was -48.4% (active); in assay [2], 44.4%; in assay [3], 37.7%; in assay [4], 21.5%; in assay [5], 22.6%; in [6], 19.2%. The growth in assay [7] is 15.3%; in assay [8], 24.8%; in assay [9], 8.11% (active).
`Nc1c(Br)cc2c(c1Br)Cc1cc(Cl)ccc1-2`: the growth in assay [1] is 89.2%; in assay [2] it was 78.6%; in assay [3], 89.2%; in assay [4] it was 83.4%; in assay [5] it was 99.7%; in assay [6] it was 102%. The figures for the growth in assay [7], in [8] and in assay [9] were 95.8%, 108% and 106%, respectively.
For the compound `CC(C)(C)c1nn(-c2ccccc2)c2c1C(=O)CSC(c1ccc3c(c1)OCO3)N2` (stereo not given), the growth was 99.8% in assay [1]; 104% in assay [2]; 88.8% in [3]; 88.6% in assay [4]; 106% in assay [5]; 89.7% in assay [6]. Also, the growth is 112% in assay [7], 88.7% in assay [8] and 113% in assay [9].
